# BAZ2B inh: qHTS Assay for Inhibitors of BAZ2B; Bromodomain adjacent to zinc finger domain protein 2B (Homo sapiens), Q9UIF8; AlphaScreen BAZ2B-H3K14Ac peptide displacement; Potency, µM (series often up to 114 µM), inactives show at the top dose activity change, negative = inhibition, most hits filed as inhibitors; hit rate 4.4% among 360,000; note: potency is the fitted concentration of half-maximal effect; % is set by controls: 0 for no effect and ±100 for the full control effect; nearly all actives have a fitted effect of over 60% in size
#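 Protein-peptide AlphaScreen: BAZ2B 50 nM, b-H3K14Ac 50 nM, 1x PBS pH 7.4 + 0.01% Tween-20. Preincubation 30 min RT; cpd 30 min RT (top 110 uM); beads 20 min RT, light-protected.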
# HP1b chromo inh: HTS for Inhibitors of HP1-beta Chromodomain Interactions with Methylated Histone Tails. Chromobox protein homolog 1 (Homo sapiens), P83916. AID 540317, 2011. AlphaScreen HP1-beta / biotin-H3K9me3 peptide binding. hit rate 0.56% among 390,000. Potency, µM (doses to about 114 µM), for the others: top-dose activity change, negative = inhibition, actives largely listed as inhibitors; note: potency is the fitted concentration of half-maximal effect; nearly all actives have a fitted effect of over 70% in size
#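 HP1-beta protein (50 nM final) preincubated 30 min at room temperature with biotinylated H3(1-18)K9me3 peptide (50 nM) in PBS pH 7.4, 0.01% Tween-20, then compound added for 30 min. AlphaScreen streptavidin donor/nickel chelate acceptor beads (10 ug/mL final), 30 min dark, luminescence read.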
# G9a inh: qHTS Assay for Inhibitors of Histone Lysine Methyltransferase G9a. Potency, µM (highest dose often 102 µM), without a hit: top-dose activity, negative = inhibition, usual class: inhibitors. G9a H3K9 monomethylation, AlphaScreen, 2 h. hit rate 8.8% among 350,000; note: potency is the fitted concentration of half-maximal effect; % is set by controls: 0 for no effect and ±100 for the full control effect; nearly all actives have a fitted effect of over 75% in size
#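 Using a bead-based AlphaScreen, monomethylated H3K9 product from 2 h room-temperature reactions (G9a 20 nM, peptide 500 nM, SAM 20 uM) was detected with 0.5 ug/mL rabbit anti-H3K9me1 antibody.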
# PLK1 PBD block: qHTS for Inhibitors of PLK1-PDB (polo-like kinase 1 - polo-box domain): Primary Screen; Potency, µM, for the others: max response, negative = inhibition, actives largely listed as inhibitors; hit rate 2.8% among 360,000; Plk1 PBD binding of FITC phosphopeptide, fluorescence polarization; note: potency is the fitted concentration of half-maximal effect; series mostly up to about 57 µM; % is set by controls: 0 for no effect and ±100 for the full control effect; nearly all actives have a fitted effect of over 65% in size
# Target sequence (P53350 whole entry, looked up, the tested form may be a part): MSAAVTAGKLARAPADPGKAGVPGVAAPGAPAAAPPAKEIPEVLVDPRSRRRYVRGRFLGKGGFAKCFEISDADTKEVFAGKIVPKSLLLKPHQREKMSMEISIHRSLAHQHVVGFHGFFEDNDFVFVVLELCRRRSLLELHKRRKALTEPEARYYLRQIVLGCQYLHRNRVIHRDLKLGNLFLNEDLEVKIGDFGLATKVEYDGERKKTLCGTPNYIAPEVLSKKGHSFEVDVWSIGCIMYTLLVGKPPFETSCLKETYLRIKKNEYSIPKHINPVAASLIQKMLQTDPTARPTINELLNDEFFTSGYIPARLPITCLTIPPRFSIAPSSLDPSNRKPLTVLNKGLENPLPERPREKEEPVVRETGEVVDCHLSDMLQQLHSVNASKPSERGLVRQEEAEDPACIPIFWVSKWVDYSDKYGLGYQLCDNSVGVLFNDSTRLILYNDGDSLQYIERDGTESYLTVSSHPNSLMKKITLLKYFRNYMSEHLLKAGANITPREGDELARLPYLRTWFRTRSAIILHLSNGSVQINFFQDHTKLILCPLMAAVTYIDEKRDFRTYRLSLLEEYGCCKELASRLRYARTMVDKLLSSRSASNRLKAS
# Sfp PPTase inh: qHTS Assay for Inhibitors of Bacillus subtilis Sfp phosphopantetheinyl transferase (PPTase); hit rate 3.5% among 310,000; Potency, µM, for inactives: largest response in the series, negative = inhibition, actives largely listed as inhibitors; Biochemical Sfp PPTase activity, qHTS;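 note: the enzyme is Sfp with the accession as filed and its product quenches rhodamine fluorescence; potency is the fitted concentration of half-maximal effect; 0% = enzyme reaction without inhibitor and -100% = no enzyme wells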
#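 With Hepes-Na pH 7.6 buffer containing 10 mM MgCl2, Sfp (15 nM) modified BHQ-2-YbbR (12.5 uM) using rhodamine-CoA (5 uM). Two reads 30 minutes apart at 525/598 nm yielded each well's rate.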
# JMJD2A Tudor: qHTS Assay for Inhibitors of JMJD2A-Tudor Domain | AlphaScreen JMJD2A-Tudor / H3K4me3 peptide binding | Potency, µM (highest dose often 114 µM), without a hit: at the highest dose activity change, negative = inhibition, most hits filed as inhibitors | hit rate 4.4% among 390,000; note: potency is the fitted concentration of half-maximal effect; % is set by controls: 0 for no effect and ±100 for the full control effect; nearly all actives have a fitted effect of over 50% in size
# 12-hLO cuvette: Cuvette-Based Assay for Inhibitors of 12-hLO (12-human lipoxygenase): 8HQ Series - Round 1; hit rate 60% among 35; Potency, µM, usual class: inhibitors; AID 2163, 2009; purified 12-hLO, cuvette UV 234 nm product formation; shares compounds with BAZ2B inh;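 active = compounds that slowed 12-hLO product formation enough to yield a measured IC50 potency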
# JMJD2E inh-1: Inhibitors of Human Jumonji Domain Containing 2E (JMJD2E): 8HQs - Round 1; shares compounds with BAZ2B inh; JMJD2E demethylase, FDH-coupled NADH fluorescence; Potency, µM (top dose mostly 57 µM), without a hit: at the highest dose activity, negative = inhibition, hits mostly inhibitors; hit rate 89% among 130; AID 493212, 2011
# ME-1 growth: qHTS Assay for Compounds Blocking the Interaction Between CBF-beta and RUNX1 for the Treatment of Acute Myeloid Leukemia: ME-1 cellular proliferation | shares compounds with BAZ2B inh | ME-1 cell proliferation, ATP luminescence, 48 h | Potency, µM (titrated, usually from 56.1 µM), without a hit: at the top dose activity change, negative = inhibition, most hits filed as inhibitors | hit rate 20% among 140
# JMJD2E inh-2: Confirmation qHTS Assay for Inhibitors of Human Jumonji Domain Containing 2E (JMJD2E); shares compounds with JMJD2A Tudor; Recombinant JMJD2E, FDH-coupled NADH fluorescence (FDH is formaldehyde dehydrogenase); Potency, µM (top dose mostly 56.8 µM), inactives show at the highest dose activity change, negative = inhibition, usual class: inhibitors; hit rate 93% among 140; AID 2677, 2010
# FDH inh: Counterscreen for JMJD2E Inhibitors: qHTS Assay for Inhibitors of Formaldehyde Dehydrogenase (FDH). shares compounds with JMJD2A Tudor. FDH enzyme assay, NADH fluorescence kinetic. AID 2680, 2010. hit rate 10% among 140. Potency, µM (titrated, usually from 56.7 µM), for the others: at the highest dose activity, negative = inhibition, usual class: inhibitors
# Starred values were filed as active, the others as inactive; ? = inconclusive; / = not tested or not shown; [ ] = another dose, or the depositor's remark. Sampled rows, rich in hits. Any-hit rate of the full collection: about 12%. Unless noted, calls come from the whole dose curve; as a rule, active = well fitted curve in the direction sought with a large enough effect; inconclusive = small, poorly fitted or top-dose-only effect, or another doubt; inactive = no such curve, though single readings can be large; an effect the other way counts as inactive or inconclusive.
SMILES,BAZ2B inh,HP1b chromo inh,G9a inh,PLK1 PBD block,Sfp PPTase inh,JMJD2A Tudor,12-hLO cuvette,JMJD2E inh-1,JMJD2E inh-2,FDH inh,others
O=C(CSc1ccc(-c2ccccn2)nn1)NCc1ccccc1,18µM*,2%,27%,-10%,-21%,?,/,/,/,/,ME-1 growth=-18%
CCC(=O)NC(c1ccc(F)cc1)c1cc(Cl)c2cccnc2c1O (stereo unspecified),/,/,/,/,/,-12%,/,16µM*,16µM*,-18%,
Cc1cccc(C)c1NC(=S)N(CCN(C)C)C(C)c1ccccn1 (stereo unspecified),/,9%,-15%,2%,-25%,-21%,/,/,/,/,ME-1 growth=-11%[25.6 µM]
CCC(=O)NC(c1ccc(C)s1)c1cc(Cl)c2cccnc2c1O (stereo unspecified),/,/,/,/,/,-23%,3.5µM*,-6%,10µM*,-9%,
CCOc1ccc(S(=O)(=O)NCC(c2ccc3c(c2)OCO3)N2CCN(C)CC2)cc1 (stereo unspecified),-13%,4%,-21%[0.501 µM],-9%,/,-21%,/,/,/,/,
CCC(=O)NC(c1cccs1)c1cc([N+](=O)[O-])c2cccnc2c1O (stereo unspecified),7.9µM*,-8%,?,-8%,7.1µM*,79µM*,0.8µM*,14µM*,14µM*,-18%,
Cc1ccc(NC(=O)COC(=O)c2ccccc2Nc2ccccc2)cc1,-37%,28%,-49%[59 µM],0%,-27%,-4%,/,/,/,/,
CC1(C)N([O-])C2=C(CCCC2)[N+]1=O,?,-1%,?,-9%,-2%,-20%,/,/,/,/,ME-1 growth=-15%[25.6 µM]
CCC(=O)NC(c1ccco1)c1cc(Cl)c2cccnc2c1O (stereo unspecified),45µM*,2%,17%,-5%,11%,?,1µM*,6.3µM*,6.3µM*,-27%,
COc1ccc(NC(=O)c2ccccc2Cl)c(NC(=O)c2ccco2)c1,-24%,27%,?,-13%,8%,-13%,/,/,/,/,
COc1ccc(-c2nnc(N(C)C(=O)c3ccno3)s2)cc1,-5%,84%,-3%[59 µM],-2%,-3%,-13%,/,/,/,/,
